Test results taken from PubChem BioAssay (EPA / NIEHS).
Active and inactive are the calls of the source. Rule for the calls: active = hit-call score of the fitted dose curve at least 0.9, where 1 is the maximum; inactive = score below 0.9.

How the values were obtained:
Settings in all cases: mRNA level, 48 h; actives raise or lower the signal
[1] = read-out: Cytochrome P450 7A1 (Homo sapiens) (UniProt P22680); test: LTEA_HepaRG_CYP7A1: Life Technologies and Expression Analysis (LTEA) Assay for Cytochrome P450 7A1 (CYP7A1) using HepaRG (AID 2283496)
Procedure, shortened: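 Gene expression endpoint in human HepaRG liver cells treated for 48 h with test chemicals (up to 100 uM, 0.5% DMSO). Values come from bidirectional concentration-response fitting versus DMSO.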

[2] = read-out: Glutathione S-Transferase (GSTA2), GSTA2 (gene 2939); test: LTEA_HepaRG_GSTA2: Life Technologies and Expression Analysis (LTEA) Assay for Glutathione S-Transferase (GSTA2) using HepaRG (AID 2283497)
Procedure, shortened: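 Human HepaRG cells, plated 48 h, then exposed in serum-free induction medium for 48 h to eight half-log concentrations up to 100 uM in 0.5% DMSO, duplicate. GSTA2 mRNA by qRT-PCR, normalized to ACTB/GAPDH/POLR2A; bidirectional fit versus DMSO.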

[3] = read-out: Glutamate-cysteine ligase catalytic (GCLC), GCLC (gene 2729); test: LTEA_HepaRG_GCLC: Life Technologies and Expression Analysis (LTEA) Assay for Glutamate-cysteine ligase catalytic (GCLC) using HepaRG (AID 2283498)
Procedure, shortened: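 Differentiated human HepaRG cells, plated 48 h then switched to serum-free induction medium, were exposed in duplicate for 48 h to 8 half-log concentrations topping at 100 uM in 0.5% DMSO. GCLC mRNA was quantified by qRT-PCR against ACTB, GAPDH and POLR2A.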

[4] = read-out: Glutamate-cysteine ligase regulatory (GCLM), GCLM (gene 2730); test: LTEA_HepaRG_GCLM: Life Technologies and Expression Analysis (LTEA) Assay for Glutamate-cysteine ligase regulatory (GCLM) using HepaRG (AID 2283500)
Procedure, shortened: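 Differentiated human HepaRG cells exposed 48 h in serum-free induction medium to 8-point half-log concentrations (top 100 uM, 0.5% DMSO), in duplicate. GCLM mRNA quantified by qRT-PCR, normalized to ACTB, GAPDH, POLR2A; bidirectional fitting versus DMSO.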

[5] = read-out: Glutathione S-transferase M3 (GSTM3), GSTM3 (gene 2947); test: LTEA_HepaRG_GSTM3: Life Technologies and Expression Analysis (LTEA) Assay for Glutathione S-transferase M3 (GSTM3) using HepaRG (AID 2283501)
Procedure, shortened: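 Differentiated HepaRG cells in serum-free induction medium were exposed in duplicate for 48 h to 8 half-log concentrations up to 100 uM in 0.5% DMSO. GSTM3 mRNA was measured by TaqMan qRT-PCR, normalized to ACTB/GAPDH/POLR2A, and fitted bidirectionally versus DMSO.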

[6] = read-out: Heat shock 70 kDa protein 1 (HSPA1A), gene 3303; test: LTEA_HepaRG_HSPA1A: Life Technologies and Expression Analysis (LTEA) Assay for Heat shock 70 kDa protein 1 (HSPA1A) using HepaRG (AID 2283502)
Procedure, shortened: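 Differentiated human HepaRG cells in serum-free induction medium were exposed in duplicate for 48 h to eight concentrations (top 100 uM, half-log steps, 0.5% DMSO). HSPA1A mRNA was quantified by qRT-PCR, normalized to ACTB, GAPDH and POLR2A, and fitted bidirectionally against DMSO.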

[7] = read-out: Hypoxia-inducible factor 1-alpha (Homo sapiens) (UniProt Q16665); test: LTEA_HepaRG_HIF1A: Life Technologies and Expression Analysis (LTEA) Assay for Hypoxia-inducible factor 1 (HIF1A) Trancription factor using HepaRG (AID 2283503)
Procedure, shortened: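 HepaRG, 48 h exposure, 8-pt half-log series from 100 uM, 0.5% DMSO vehicle, duplicates. Readout: HIF1A transcript by qRT-PCR (Fluidigm array), housekeeping-normalised. Bidirectional curve fit vs DMSO baseline.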

[8] = read-out: 3-Hydroxy-3-Methylglutaryl-CoA Synthase 2 (HMGCS2), HMGCS2 (gene 3158); test: LTEA_HepaRG_HMGCS2: Life Technologies and Expression Analysis (LTEA) Assay for 3-Hydroxy-3-Methylglutaryl-CoA Synthase 2 (HMGCS2) using HepaRG (AID 2283504)
Procedure, shortened: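 Differentiated human HepaRG cells were exposed in duplicate for 48 h in serum-free induction medium to eight concentrations (top 100 uM, half-log steps, 0.5% DMSO). HMGCS2 mRNA was quantified by TaqMan qRT-PCR, normalised to ACTB, GAPDH and POLR2A, then fitted bidirectionally against DMSO.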

HGF (gene 3082) = test: LTEA_HepaRG_HGF: Life Technologies and Expression Analysis (LTEA) Assay for Hepatocyte Growth Facto (HGF) using HepaRG (AID 2283505)
Procedure, shortened: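 Differentiated human HepaRG cells in serum-free induction medium were exposed in duplicate for 48 h to eight concentrations (top 100 uM, half-log steps, 0.5% DMSO). HGF mRNA was quantified by qRT-PCR, normalized to ACTB, GAPDH and POLR2A.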

[9] = read-out: Insulin Like Growth Factor 1 (IGF1), IGF1 (gene 3479); test: LTEA_HepaRG_IGF1: Life Technologies and Expression Analysis (LTEA) Assay for Insulin Like Growth Factor 1 (IGF1) using HepaRG (AID 2283506)
Procedure, shortened: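 Differentiated human HepaRG cells were dosed for 48 h in serum-free induction medium with 0.5% DMSO, eight half-log concentrations up to 100 uM, in duplicate. IGF1 mRNA was quantified by qRT-PCR normalized to ACTB, GAPDH, POLR2A; bidirectional fitting versus DMSO.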

[10] = read-out: Intercellular Adhesion Molecule 1 (ICAM1), ICAM1 (gene 3383); test: LTEA_HepaRG_ICAM1: Life Technologies and Expression Analysis (LTEA) Assay for Intercellular Adhesion Molecule 1 (ICAM1) using HepaRG (AID 2283507)
Procedure, shortened: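 Differentiated HepaRG cells in serum-free induction medium were exposed in duplicate for 48 h to eight half-log concentrations up to 100 uM in 0.5% DMSO. Transcript levels were measured by qRT-PCR normalized to ACTB, GAPDH and POLR2A; bidirectional fits relative to DMSO.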

[11] = read-out: Insulin-like growth factor-binding protein 1 (IGFBP1), IGFBP1 (gene 3484); test: LTEA_HepaRG_IGFBP1: Life Technologies and Expression Analysis (LTEA) Assay for Insulin-like growth factor-binding protein 1 (IGFBP1) using HepaRG (AID 2283508)
Procedure, shortened: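 Differentiated human HepaRG cells in serum-free induction medium were exposed in duplicate for 48 h to eight concentrations, top 100 uM with half-log dilutions, in 0.5% DMSO. Transcript levels came from qRT-PCR normalised to ACTB, GAPDH and POLR2A, fitted bidirectionally against DMSO.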

[12] = read-out: Interleukin 6 (IL6), IL6 (gene 3569); test: LTEA_HepaRG_IL6: Life Technologies and Expression Analysis (LTEA) Assay for Interleukin 6 (IL6) using HepaRG (AID 2283509)
Procedure, shortened: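 Differentiated human HepaRG cells, plated 48 h then switched to serum-free induction medium, were exposed in duplicate for 48 h to eight half-log concentrations up to 100 uM in 0.5% DMSO. IL6 mRNA measured by qRT-PCR, normalized to ACTB/GAPDH/POLR2A.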

[13] = read-out: Interleukin 6 Receptor (IL6R), IL6R (gene 3570); test: LTEA_HepaRG_IL6R: Life Technologies and Expression Analysis (LTEA) Assay for Interleukin 6 Receptor (IL6R) using HepaRG (AID 2283510)
Procedure, shortened: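 Differentiated human HepaRG cells, plated 48 h then switched to serum-free induction medium, were dosed in duplicate for 48 h at eight half-log concentrations up to 100 uM in 0.5% DMSO. IL6R mRNA quantified by qRT-PCR, normalized to ACTB/GAPDH/POLR2A; bidirectional fit versus DMSO.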

[14] = read-out: Potassium channel subfamily K member 1 (KCNK1), KCNK1 (gene 3775); test: LTEA_HepaRG_KCNK1: Life Technologies and Expression Analysis (LTEA) Assay for Potassium channel subfamily K member 1 (KCNK1) using HepaRG (AID 2283511)
Procedure, shortened: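 Differentiated human HepaRG cells in serum-free induction medium were exposed in duplicate for 48 h to 8 half-log concentrations up to 100 uM in 0.5% DMSO. KCNK1 mRNA was measured by TaqMan qRT-PCR, normalized to ACTB, GAPDH and POLR2A, and fitted bidirectionally versus DMSO.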

[15] = read-out: Keratin 19 (KRT19), KRT19 (gene 3880); test: LTEA_HepaRG_KRT19: Life Technologies and Expression Analysis (LTEA) Assay for Keratin 19 (KRT19) using HepaRG (AID 2283512)
Procedure, shortened: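 Differentiated human HepaRG cells, plated 48 h, were exposed in duplicate for 48 h in serum-free induction medium to eight half-log concentrations up to 100 uM in 0.5% DMSO. KRT19 mRNA was quantified by qRT-PCR, normalized to ACTB, GAPDH and POLR2A, and fitted bidirectionally versus DMSO.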

[16] = read-out: JUN Transcription Factor, JUN (gene 3725); test: LTEA_HepaRG_JUN: Life Technologies and Expression Analysis (LTEA) Assay for JUN Transcription Factor using HepaRG (AID 2283513)
Procedure, shortened: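 Differentiated HepaRG cells were exposed to chemicals for 48 h in serum-free induction medium, 8 concentrations from 100 uM in half-log steps, 0.5% DMSO vehicle, in duplicate. JUN mRNA was quantified by TaqMan qRT-PCR, normalized to ACTB, GAPDH, POLR2A.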

[17] = read-out: Lipase C (LIPC), LIPC (gene 3990); test: LTEA_HepaRG_LIPC: Life Technologies and Expression Analysis (LTEA) Assay for Lipase C (LIPC) using HepaRG (AID 2283514)
Procedure, shortened: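 Differentiated human HepaRG cells in serum-free induction medium were exposed in duplicate for 48 h to eight concentrations (top 100 uM, half-log steps, 0.5% DMSO). LIPC mRNA was quantified by TaqMan qRT-PCR, normalized to ACTB, GAPDH and POLR2A, with bidirectional fitting versus DMSO.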

[18] = read-out: Lipoprotein lipase (LPL), LPL (gene 4023); test: LTEA_HepaRG_LPL: Life Technologies and Expression Analysis (LTEA) Assay for Lipoprotein lipase (LPL) using HepaRG (AID 2283515)
Procedure, shortened: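 Differentiated human HepaRG cells in serum-free induction medium were exposed in duplicate for 48 h to eight half-log concentrations (top 100 uM) in 0.5% DMSO. LPL mRNA was quantified by TaqMan qRT-PCR, normalized to ACTB, GAPDH and POLR2A.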

[19] = read-out: growth arrest and DNA damage 45 (GADD45G), GADD45G (gene 10912); test: LTEA_HepaRG_GADD45G: Life Technologies and Expression Analysis (LTEA) Assay for growth arrest and DNA damage 45 (GADD45G) using HepaRG (AID 2283499)
Procedure, shortened: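 Differentiated human HepaRG cells in serum-free induction medium were exposed for 48 h to 8 half-log concentrations up to 100 uM in 0.5% DMSO, in duplicate. GADD45G mRNA was measured by TaqMan qRT-PCR, normalised to ACTB, GAPDH and POLR2A, and fitted bidirectionally against DMSO.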

Measured: AC50

Sequence of Hypoxia-inducible factor 1-alpha (Homo sapiens) (Q16665 whole entry, looked up): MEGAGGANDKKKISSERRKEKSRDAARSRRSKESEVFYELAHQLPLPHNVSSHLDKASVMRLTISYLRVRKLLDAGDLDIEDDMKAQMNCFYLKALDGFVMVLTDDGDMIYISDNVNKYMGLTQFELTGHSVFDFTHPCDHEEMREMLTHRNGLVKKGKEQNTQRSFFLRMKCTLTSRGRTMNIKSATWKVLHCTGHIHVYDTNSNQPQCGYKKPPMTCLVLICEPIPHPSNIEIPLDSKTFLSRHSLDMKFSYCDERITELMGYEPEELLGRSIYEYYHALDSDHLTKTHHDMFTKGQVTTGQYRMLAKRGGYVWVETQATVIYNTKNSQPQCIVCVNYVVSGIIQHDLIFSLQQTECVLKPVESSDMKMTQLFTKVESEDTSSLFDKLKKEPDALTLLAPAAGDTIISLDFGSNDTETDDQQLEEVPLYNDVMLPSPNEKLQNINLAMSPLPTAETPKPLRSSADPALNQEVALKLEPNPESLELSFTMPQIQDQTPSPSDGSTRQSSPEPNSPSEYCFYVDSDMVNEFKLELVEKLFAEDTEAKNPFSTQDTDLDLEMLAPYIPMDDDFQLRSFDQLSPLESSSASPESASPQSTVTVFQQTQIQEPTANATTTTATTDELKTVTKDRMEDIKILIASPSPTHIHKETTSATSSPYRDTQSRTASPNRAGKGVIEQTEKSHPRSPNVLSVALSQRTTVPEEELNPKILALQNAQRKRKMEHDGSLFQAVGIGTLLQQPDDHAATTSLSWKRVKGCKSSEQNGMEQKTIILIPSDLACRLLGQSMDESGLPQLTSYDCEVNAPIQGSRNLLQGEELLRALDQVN

CCCCNC(=O)OCC#CI
active: [1] 50 µM | [2] 9.92 µM | [3] 0.00766 µM | [6] 50 µM
not listed: [19]
inactive: all other assays above

Cc1ccc(-c2c(Cl)nc(C#N)n2S(=O)(=O)N(C)C)cc1
inactive: [4] | [6] | [7] | [10] | [13] | [16] | [18]
active: [1] 10 µM | [2] 9.43 µM | [3] 7.01 µM | [5] 50 µM | [8] 28.7 µM | HGF (gene 3082) 86 µM | [9] 50 µM | [11] 13.6 µM | [12] 13.2 µM | [14] 50 µM | [15] 22.3 µM | [17] 50 µM

CS/C(C)=N/OC(=O)N(C)SN(C)C(=O)O/N=C(\C)SC
active: [1] 9.92 µM
not listed: [19]
inactive: all other assays above

OC(c1ccc(Cl)cc1)(c1cncnc1)c1ccccc1Cl (stereo not given)
inactive: [5] | [6] | [7] | [13] | [15] | [16]
active: [1] 77 µM | [2] 74.8 µM | [3] 50 µM | [4] 57.8 µM | [8] 82 µM | HGF (gene 3082) 62 µM | [9] 37.3 µM | [10] 74.3 µM | [11] 71.9 µM | [12] 73 µM | [14] 50 µM | [17] 85.7 µM | [18] 50 µM

CNC(=S)S
not listed: [19]
inactive: all other assays above

COc1nc(NC(C)C)nc(NC(C)C)n1
active: [9] 66.2 µM | [15] 39.4 µM
inactive: all other assays above
